Measured values taken from PubChem BioAssay.
Calls of active or inactive are those of the source.

How the values were obtained:
Albumin (Bos taurus) = Albumin (Bos taurus) (UniProt P02769); test: compounds binding labelled BSA control protein – biochemical, small-molecule microarray, Alexa647 label, 635/667 nm fluorescence, artefact control for SMM control protein annotation, profiling panel (AID 1118); conditions: BSA-A647 binding, fluorescence 635 nm, higher = more signal;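 note: score merges 667 nm emission intensity and signal-to-noise per printed compound spot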
[1] = probe aXIP binding to arrayed compounds – biochemical, NeuroSMM set, 635/667 nm fluorescence, primary screen (AID 1119); conditions: small-molecule microarray, higher = more signal, called active from +8 up or from −8 down;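 note: probe is the protein aXip251-270 applied at 1 µg/mL to compound-printed slides; binding of probe to printed compounds measured as 667 nm fluorescence plus signal to noise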
[2] = probe aNOTCH3 binding on compound microarray – biochemical, small-molecule microarray, 635/667 nm fluorescence, primary screen (AID 1120); conditions: higher = more signal;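 note: probe is a biotin-tagged antibody raised against NOTCH3 rather than NOTCH3 protein; score merges spot fluorescence near 667 nm with spot signal to noise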
[3] = probe aNOTCH2 binding on compound microarray – biochemical, small-molecule microarray, 635/667 nm fluorescence, primary screen (AID 1121); conditions: higher = more signal;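 note: score merges feature fluorescence read at 667 nm with its signal to noise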
[4] = target: Carbonic anhydrase 2 (Homo sapiens) (UniProt P00918); test: compounds binding carbonic anhydrase 2 – biochemical, small-molecule microarray, Alexa647-labelled CAII, profiling panel (AID 1122); conditions: CAII-A647 binding fluorescence, higher = more signal
[5] = COS7 lysate on small-molecule microarray, probe aHis, 635 nm (AID 1123); conditions: COS7 cell lysate, fluorescence, higher = more signal;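 note: z-score combines 667nm fluorescence intensity with signal-to-noise per printed compound spot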
[6] = probe aLAP1 signal on lysate-treated microarray – cell lysate, small-molecule microarray, COS7 lysate, primary screen (AID 1124); conditions: probe aLAP1, fluorescence, higher = more signal;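 note: lysate comes from COS7 cells expressing LAP1 and is applied at 0.3 µg/mL; score merges spot fluorescence near 667 nm with signal-to-noise over triplicate slides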
Sam68 (KHDRBS1) = test: compounds binding KHDRBS1 protein – biochemical, small-molecule microarray, 635 nm fluorescence, primary screen (AID 1125); conditions: higher = more signal;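 note: score merges 667 nm channel intensity with signal to noise over triplicate slides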
[7] = system: Chordin-like protein 2 (CHRDL2); test: compounds binding chordin-like 2 – biochemical, small-molecule microarray, 635 nm fluorescence, primary screen (AID 1126); conditions: fluorescence 635 nm, higher = more signal;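 note: printed compound slides probed with Chrdl2 protein at 4 µg/mL for 1 h at 4 C; score merges 667 nm emission intensity with signal to noise over three replicate slides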
[8] = target: Concanavalin-A (Canavalia ensiformis) (UniProt P02866); test: compounds binding concanavalin A lectin – biochemical, small-molecule microarray, Alexa647 label, 635 nm, artefact control for SMM control protein annotation, primary screen (AID 1127); conditions: ConA-A647 binding fluorescence, higher = more signal;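 note: z combines 667 nm emission intensity with signal-to-noise across three replicate slides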
[9] = compounds binding Alexa647 anti-His antibody – biochemical, small-molecule microarray, 635 nm fluorescence, artefact control for SMM control protein annotation, primary screen (AID 1128); conditions: higher = more signal;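 note: score merges feature fluorescence with signal-to-noise for each printed compound spot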
[10] = system: Human papillomavirus type 1a E7 protein (residues 1-88); test: HPV1a E7 small-molecule binders, primary screen, biochemical, small-molecule microarray, residues 1-88, 635 nm (AID 1129); conditions: small-molecule microarray binding, fluorescence 635 nm; higher = more signal
[11] = target: Focal adhesion kinase 1 (Homo sapiens) (UniProt Q05397); test: PTK2 protein binding on printed compound slides – biochemical, small-molecule microarray, 635/667 nm fluorescence, BSA, DTT, primary screen (AID 1130); conditions: 635 nm fluorescence, higher = more signal;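 note: composite of spot emission at 667 nm and signal to noise over triplicate slides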
[12] = system: Fibrinogen (Alexa647-labelled); test: Alexa647-fibrinogen binding to printed small molecules – biochemical, small-molecule microarray, 635/667 nm fluorescence, artefact control for SMM control-protein annotation, profiling panel (AID 1131); conditions: fibrinogen-A647 binding fluorescence, higher = more signal;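 note: z-score merges 667 nm fluorescence with per-spot signal-to-noise over triplicate slides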
[13] = target: Follistatin (Homo sapiens) (UniProt P19883); test: FST protein binding to printed compounds – biochemical, small-molecule microarray, 635/667 nm fluorescence, primary screen (AID 1132); conditions: 635 nm fluorescence, higher = more signal
[14] = target: Fibroblast growth factor 2 (Homo sapiens) (UniProt P09038); test: basic fibroblast growth factor binding to printed compounds – biochemical, small-molecule microarray, 635/667 nm fluorescence, primary screen (AID 1133); conditions: FGF2, fluorescence 635/667, higher = more signal
[15] = JC-1 mitochondrial potential readout, lung cancer cells – cell-based, A549, JC-1 fluorescence, basal, 24 h, 100 nL, profiling panel (AID 1138); conditions: higher = more signal;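 note: A549 lung adenocarcinoma cells under basal conditions with no added stimulus; test concentration not given here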
Lefty1 = Lefty1 protein binding to printed compounds – biochemical, small-molecule microarray, 635/667 nm fluorescence, primary screen (AID 1139); conditions: fluorescence 635/667, higher = more signal
[16] = system: wheat germ agglutinin (Triticum aestivum), Alexa647-labelled; test: Alexa647-WGA lectin binding to printed small molecules – biochemical, small-molecule microarray, 635/667 nm fluorescence, artefact control for SMM control-protein annotation, profiling panel (AID 1140); conditions: WGA-A647 binding, 635 nm fluorescence, higher = more signal;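 note: score merges 667 nm feature emission with signal to noise over triplicate slides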
[17] = target: Luciferin 4-monooxygenase (Photinus pyralis) (UniProt P08659); test: inhibition of purified Photinus pyralis luciferase – biochemical, luminescence, purified enzyme, 2006 set, primary screen (AID 1141); conditions: purified firefly luciferase, SteadyGlo luminescence, 30 min; higher = more signal, called active from +8 up or from −8 down;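 note: cell-free assay with purified firefly luciferase at 100 ng per well in PBS; test concentration not given here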
Luciferin 4-monooxygenase (Photinus pyralis), sequence (P08659 whole entry, looked up): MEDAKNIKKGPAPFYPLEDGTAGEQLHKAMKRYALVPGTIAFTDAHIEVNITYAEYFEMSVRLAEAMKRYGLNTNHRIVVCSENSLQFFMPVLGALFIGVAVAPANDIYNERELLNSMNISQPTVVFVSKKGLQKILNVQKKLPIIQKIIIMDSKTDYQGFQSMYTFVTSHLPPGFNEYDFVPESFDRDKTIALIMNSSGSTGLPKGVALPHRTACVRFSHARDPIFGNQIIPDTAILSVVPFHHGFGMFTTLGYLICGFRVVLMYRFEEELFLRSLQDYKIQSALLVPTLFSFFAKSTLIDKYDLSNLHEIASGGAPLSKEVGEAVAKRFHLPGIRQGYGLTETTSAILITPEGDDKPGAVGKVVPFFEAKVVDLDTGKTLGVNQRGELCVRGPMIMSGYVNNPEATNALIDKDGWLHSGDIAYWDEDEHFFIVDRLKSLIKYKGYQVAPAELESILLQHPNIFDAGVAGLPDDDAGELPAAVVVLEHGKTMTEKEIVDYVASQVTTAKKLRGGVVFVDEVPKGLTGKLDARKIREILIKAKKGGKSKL

Concanavalin-A (Canavalia ensiformis), sequence (P02866 whole entry, looked up): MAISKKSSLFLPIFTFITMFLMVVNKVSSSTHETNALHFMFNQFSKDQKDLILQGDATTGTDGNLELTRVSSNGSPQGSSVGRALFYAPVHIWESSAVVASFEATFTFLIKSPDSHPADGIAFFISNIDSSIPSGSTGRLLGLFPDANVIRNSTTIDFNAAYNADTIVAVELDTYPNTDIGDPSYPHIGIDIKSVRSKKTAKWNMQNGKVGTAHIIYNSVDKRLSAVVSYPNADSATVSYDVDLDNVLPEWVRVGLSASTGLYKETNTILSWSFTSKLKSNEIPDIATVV
Fibroblast growth factor 2 (Homo sapiens), sequence (P09038 whole entry, looked up): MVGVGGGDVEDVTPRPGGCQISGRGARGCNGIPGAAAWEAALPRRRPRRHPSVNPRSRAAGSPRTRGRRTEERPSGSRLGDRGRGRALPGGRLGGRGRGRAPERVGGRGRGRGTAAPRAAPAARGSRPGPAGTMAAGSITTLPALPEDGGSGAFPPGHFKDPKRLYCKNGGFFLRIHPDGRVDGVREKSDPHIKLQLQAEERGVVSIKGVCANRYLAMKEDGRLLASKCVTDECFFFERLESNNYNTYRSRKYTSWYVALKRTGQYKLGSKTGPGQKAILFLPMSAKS
Focal adhesion kinase 1 (Homo sapiens), sequence (Q05397 whole entry, looked up): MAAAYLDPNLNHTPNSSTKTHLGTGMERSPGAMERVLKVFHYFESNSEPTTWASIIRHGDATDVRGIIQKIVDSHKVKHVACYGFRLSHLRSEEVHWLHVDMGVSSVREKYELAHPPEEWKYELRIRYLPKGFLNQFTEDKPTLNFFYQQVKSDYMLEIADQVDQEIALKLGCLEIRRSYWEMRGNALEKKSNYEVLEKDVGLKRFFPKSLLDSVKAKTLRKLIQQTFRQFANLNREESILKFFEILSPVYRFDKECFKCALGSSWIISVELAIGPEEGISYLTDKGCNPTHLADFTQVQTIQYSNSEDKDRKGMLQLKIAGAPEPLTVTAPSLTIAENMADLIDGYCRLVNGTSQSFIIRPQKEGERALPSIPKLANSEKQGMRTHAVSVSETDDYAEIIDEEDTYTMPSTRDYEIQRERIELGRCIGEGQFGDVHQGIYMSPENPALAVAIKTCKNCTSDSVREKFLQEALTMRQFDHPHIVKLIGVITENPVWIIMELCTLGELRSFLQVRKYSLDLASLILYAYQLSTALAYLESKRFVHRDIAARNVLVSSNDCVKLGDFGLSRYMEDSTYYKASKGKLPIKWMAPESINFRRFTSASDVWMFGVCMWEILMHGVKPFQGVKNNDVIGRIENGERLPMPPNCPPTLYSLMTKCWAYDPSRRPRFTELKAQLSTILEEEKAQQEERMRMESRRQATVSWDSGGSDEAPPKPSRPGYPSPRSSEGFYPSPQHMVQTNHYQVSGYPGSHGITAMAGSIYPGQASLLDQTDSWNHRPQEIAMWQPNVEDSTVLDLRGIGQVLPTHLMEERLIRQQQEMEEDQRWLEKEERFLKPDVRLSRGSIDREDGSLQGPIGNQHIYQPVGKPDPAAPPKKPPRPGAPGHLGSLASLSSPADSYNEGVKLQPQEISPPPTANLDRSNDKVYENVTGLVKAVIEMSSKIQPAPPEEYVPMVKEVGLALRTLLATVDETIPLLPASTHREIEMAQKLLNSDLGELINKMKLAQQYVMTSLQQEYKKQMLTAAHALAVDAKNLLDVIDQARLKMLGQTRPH
Albumin (Bos taurus), sequence (P02769 whole entry, looked up): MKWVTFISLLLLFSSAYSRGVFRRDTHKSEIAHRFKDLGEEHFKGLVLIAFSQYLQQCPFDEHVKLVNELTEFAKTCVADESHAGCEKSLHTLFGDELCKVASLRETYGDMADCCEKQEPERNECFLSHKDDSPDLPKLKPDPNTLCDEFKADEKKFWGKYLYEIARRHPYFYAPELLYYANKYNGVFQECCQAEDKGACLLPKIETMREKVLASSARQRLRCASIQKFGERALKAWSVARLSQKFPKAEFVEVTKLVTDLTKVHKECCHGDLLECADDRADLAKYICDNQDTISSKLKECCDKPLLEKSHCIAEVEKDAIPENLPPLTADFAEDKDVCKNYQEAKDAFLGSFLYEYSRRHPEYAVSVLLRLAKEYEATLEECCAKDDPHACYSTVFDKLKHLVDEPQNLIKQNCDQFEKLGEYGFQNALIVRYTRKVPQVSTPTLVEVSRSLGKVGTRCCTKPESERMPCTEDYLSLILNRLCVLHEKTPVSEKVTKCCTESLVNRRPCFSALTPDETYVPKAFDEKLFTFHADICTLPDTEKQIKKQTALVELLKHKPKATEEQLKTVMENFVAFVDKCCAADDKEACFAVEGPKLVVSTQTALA
Follistatin (Homo sapiens), sequence (P19883 whole entry, looked up): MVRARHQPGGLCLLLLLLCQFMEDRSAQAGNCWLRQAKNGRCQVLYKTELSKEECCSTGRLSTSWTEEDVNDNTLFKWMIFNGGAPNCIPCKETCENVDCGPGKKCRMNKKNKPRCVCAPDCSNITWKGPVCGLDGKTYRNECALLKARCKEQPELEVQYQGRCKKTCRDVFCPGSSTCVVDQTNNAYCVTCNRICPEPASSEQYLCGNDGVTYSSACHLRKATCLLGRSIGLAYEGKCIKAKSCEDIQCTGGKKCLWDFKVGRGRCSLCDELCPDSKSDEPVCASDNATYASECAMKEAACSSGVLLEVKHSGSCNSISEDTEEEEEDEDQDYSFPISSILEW

Compound | composite z-score (Albumin (Bos taurus)) | composite Z-score [1] | composite z-score [2] | composite z-score [3] | composite z-score [4] | composite z-score [5] | composite z-score [6] | composite z-score (Sam68 (KHDRBS1)) | composite z-score [7] | composite z-score [8] | composite z-score [9] | composite z-score [10] | composite z-score [11] | composite z-score [12] | composite z-score [13] | composite z-score [14] | z-score [15] | composite z-score (Lefty1) | composite z-score [16] | z-score [17]
CCCC[C@H]1C[C@@H]1[C@@H]1N(C(C)=O)[C@H](c2cccc(OC)c2)CC12CC2 | 0.219 | 0.797 (inactive) | 0.0026 | 0.0112 | 0.202 | 0.808 | 0.603 | -0.658 | -1 | -0.745 | -0.101 | 0.173 | 0.17 | 0.832 | -0.631 | -0.532 | 0.605 | -0.613 | 0.133 | 2.15 (inactive)
C=C(COC)C(=O)CC[C@@H](OC(=O)c1ccccc1-c1ccccc1C(=O)O)c1ccc(OCCO)cc1 | -0.238 | 0.081 (inactive) | -0.0491 | -0.154 | 0.784 | 0.113 | 0.238 | 0.576 | 0.319 | -0.0355 | -0.0978 | -0.0905 | -0.0142 | -1.48 | 1.45 | 1.42 | 0.0645 | 1.48 | 0.595 | -3.04 (inactive)
COc1ccc([Si](C)(C)[C@H]2[C@H](CCO)O[C@@]3(C(=O)N(Cc4cccc(N(C=O)c5ccccc5)c4)c4ccccc43)[C@@H]2C)cc1 | 0.291 | -0.313 (inactive) | 0.059 | -0.102 | 0.467 | 1.28 | 0.677 | 1.28 | 0.293 | 1.15 | 0.911 | 1.19 | -0.048 | 0.777 | 0.832 | 0.886 | 0.837 | 1.05 | 0.259 | 0.281 (inactive)
C=CCC(OC(C)=O)[C@@H]1[C@@H](N(Cc2cccc3ccccc23)C(=O)Cc2ccc(OC)cc2)c2cc(OCCCO)ccc2N1C(=O)c1ccc2ccccc2c1 (stereo not given in full) | 0.226 | -0.0662 (inactive) | 0.0232 | -0.143 | 0.331 | 0.481 | -0.0588 | -0.278 | 0.0839 | 0.0699 | -0.185 | -0.322 | 0.321 | 0.475 | 0.792 | -0.0926 | 0.0343 | 0.143 | 0.453 | 0.851 (inactive)
CO[C@H]1O[C@H](CO)[C@@H](OC(=O)Nc2ccccc2-c2ccccc2)[C@H](OC(=O)Nc2ccccc2)[C@H]1OC(=O)Nc1ccccc1 | 0.167 | -0.295 (inactive) | 0.199 | -0.0846 | 0.701 | 2.41 | 0.268 | 1.3 | 0.697 | 1.15 | 1.38 | 1.29 | 0.508 | 0.991 | 1.3 | 1.86 | -1.06 | 0.719 | 0.679 | -0.849 (inactive)
COC(=O)[C@@]1(Cc2ccccc2)[C@H]2c3cc(C(=O)N(C)C)n(CCO)c3C[C@H]2CN1C(=O)c1ccccc1 | 1.04 | 0.335 (inactive) | 0.0259 | 0.19 | 0.958 | 3.13 | 0.877 | 1.24 | -1.44 | 1.2 | 1.86 | 1.16 | 1.89 | 1.02 | -0.535 | -0.541 | 0.628 | -0.986 | 1.41 | 2.11 (inactive)
C=C(/C(=C/C[C@@H](OC(C)=O)c1cccc(OCCO)c1)c1cnc2ccccc2c1)C(C)C | 0.286 | 0.19 (inactive) | -0.0787 | -0.124 | 0.803 | 1.26 | -0.149 | 0.869 | 1.38 | 0.629 | 0.607 | 0.472 | 0.138 | -0.31 | 1.5 | 1.68 | 0.41 | 1.55 | 1.07 | -0.614 (inactive)
O=C(NCC(O)CO)[C@@]1(CCS(=O)(=O)c2ccccc2)N=C(c2ccc(OCCCO)cc2)O[C@H]1c1ccccc1 (stereo not given in full) | 0.905 | 1.06 (inactive) | 0.177 | 0.137 | 0.555 | 3.17 | 1.11 | 1.22 | 0.106 | 0.0968 | 1.9 | 1.23 | 1.38 | 0.993 | 1.33 | -0.0831 | -0.503 | -1.02 | 0.762 | -0.845 (inactive)
COCCOC(=O)N1C(=O)[C@@]2(c3cc(C#CCC(C(=O)OC)C(=O)OC)ccc31)[C@H](C(=O)Nc1nc3ccccc3s1)[C@H]1C(=O)O[C@H](c3ccccc3)[C@H](c3ccccc3)N1[C@@H]2c1ccc(OCCO)cc1 | -0.978 | 1.21 (inactive) | 0.414 | 0.0328 | 0.487 | 1.24 | 0.705 | 1.29 | 1.32 | 1.18 | 2.33 | 0.988 | 0.35 | 0.746 | 1.39 | 1.79 | -2.33 | 1.64 | 0.44 | -4.07 (inactive)
COc1ccc(C(O)C2C=CC3C(=O)N(C)C(=O)C3N2N(c2ccccc2)c2ccccc2)cc1 (stereo not given) | 0.86 | 0.828 (inactive) | 0.016 | -0.0657 | 0.728 | 1.49 | 0.0978 | 0.731 | 0.0617 | 0.632 | 2.06 | 0.906 | 0.167 | 0.805 | 1.03 | 0.149 | 1.25 | -0.729 | 1.28 | 0.322 (inactive)
